Laboratory results published in PubChem BioAssay (Tox21).
“And” between values parts separate entries of the source, which are not always exact repeats. Equal entries are not always repeated. Results filed as inconclusive are left out. Where a structure was tested more than once in an assay, its records may differ in their call. The source made the active and inactive calls. Unless noted, calls come from the whole dose curve; as a rule, active = well fitted curve in the direction sought with a large enough effect in the repeat runs; inconclusive = weak or mixed curves; inactive = no such curve, though single readings can be large; an effect the other way counts as inactive or inconclusive.

Tests used:
[1] = target: Retinoic acid receptor RXR-alpha (Homo sapiens) (UniProt P19793); assay: qHTS assay to identify small molecule agonists of the RXR signaling pathway (AID 1159527; calls by dose curve; note: nearly all actives have a fitted effect of over 35% in size; note: potency is the fitted concentration of half-maximal effect)
Sequence of Retinoic acid receptor RXR-alpha (Homo sapiens) (P19793 whole entry, looked up): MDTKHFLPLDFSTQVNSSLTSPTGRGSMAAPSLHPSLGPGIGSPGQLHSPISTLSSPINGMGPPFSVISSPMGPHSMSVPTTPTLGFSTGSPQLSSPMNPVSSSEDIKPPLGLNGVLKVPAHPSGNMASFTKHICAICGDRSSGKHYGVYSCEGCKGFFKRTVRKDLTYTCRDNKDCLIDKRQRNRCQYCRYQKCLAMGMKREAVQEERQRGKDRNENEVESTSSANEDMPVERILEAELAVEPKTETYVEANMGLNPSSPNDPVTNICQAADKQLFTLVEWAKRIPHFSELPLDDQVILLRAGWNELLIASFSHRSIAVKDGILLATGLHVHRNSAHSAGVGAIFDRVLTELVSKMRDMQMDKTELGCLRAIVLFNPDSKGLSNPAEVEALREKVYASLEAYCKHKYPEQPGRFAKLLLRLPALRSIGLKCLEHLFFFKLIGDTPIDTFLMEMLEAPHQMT
Procedure, shortened: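 Cells plated at 2,000/well, rested 5 hr at 37 C, pin-dosed with DMSO compound solutions, incubated 16 hr, then loaded with B/G FRET substrate for 2 hr at RT before dual-emission fluorescence reading.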

[2] = qHTS assay to identify small molecule agonists of the RXR signaling pathway - cell viability counter screen (AID 1159529);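 note: HEK 293T cells carrying an RXR-alpha UAS beta-lactamase reporter; series mostly up to about 77 µM; nearly all actives have a fitted effect of over 50% in size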
Procedure, shortened: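 Steps: seed RXR-alpha-UAS-bla HEK 293T cells in assay medium containing 2% charcoal-stripped FBS; incubate 5 hr; add compounds in DMSO; incubate 16 hr at 37 C; after the bla read, add CellTiter-Glo and read luminescence at 30 min.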

[3] = qHTS assay to identify small molecule antagonists of the retinoid acid receptor (RAR) signaling pathway - cell viability counter screen (AID 1159551); note: nearly all actives have a fitted effect of over 35% in size
Procedure, shortened: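 Retinol-stimulated (1 uM final) C3RL4 cells, compound 6 h, 37 C; readout CellTiter-Glo luminescence (ATP) after 30 min RT incubation.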

[4] = qHTS assay to identify small molecule antagonists of the retinoic acid receptor (RAR) signaling pathway (AID 1159552; note: nearly all actives have a fitted effect of over 50% in size)
Procedure, shortened: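 Retinol at 1 uM final stimulated RARE-luciferase expression in C3RL4 cells exposed to test compounds for 6 hr at 37 C. Reduced luminescence, read 30 min after detection reagent, indicated pathway antagonism.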

[5] = qHTS assay to identify small molecule agonists of the retinoic acid receptor (RAR) signaling pathway (AID 1159553)
Procedure, shortened: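 Reporter readout comes from luciferase under RARE control in C3RL4 cells; compound exposure lasts 6 hr at 37 C in 5% CO2, and luminescence is recorded following a 30 min room-temperature incubation with reagent.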

Measured: Potency

COc1ccc(N)c(C)c1
inactive: [1] | [2] | [3]

CN(C)c1ccc(O)c2c1C[C@H]1C[C@H]3[C@H](N(C)C)C(=O)C(C(N)=O)=C(O)[C@@]3(O)C(=O)C1=C2O
inactive: [1] | [2] | [3]

COc1ccc(OC)cc1
inactive: [1] | [2] | [3]

C=CCCCCCCCCC(=O)O
inactive: [2] | [3]
active: [1] 43.6 µM

CCNC(=S)NCC
inactive: [1] | [2] | [3]

CCCCCCCCCCCC(=O)OC
inactive: [1] | [2] | [3]

C=CCc1ccc(OC)c(OC)c1
inactive: [2] | [3]
inactive and 7.76 µM (active): [1]

COc1cc(OC)c(C(=O)CCCN2CCCC2)c(OC)c1
inactive: [1] | [2] | [3]

CC(=O)c1ccc(O)cc1
inactive: [1] | [2] | [3]

CC(C)(C#N)c1cc(Cn2cncn2)cc(C(C)(C)C#N)c1
inactive: [1] | [2] | [3]

O=C(O)/C=C/C(=O)O
inactive: [1] | [2] | [3]

C=C(C)[C@H]1CC=C(C)C(=O)C1
inactive: [1] | [2] | [3]

CC(C)c1cccc(C(C)C)c1
inactive: [1] | [2] | [3] | [4] | [5]

NCCN1CCNCC1
inactive: [1] | [2] | [3] | [4] | [5]

CCCCCCCC=O
inactive: [1] | [2] | [3]

CCCOC(=O)c1ccccc1
inactive: [1] | [2] | [3]

COc1ccccc1OCC(O)CO (stereo unspecified)
inactive: [1] | [2] | [3]

COc1ccc(C)cc1N
inactive: [1] | [2] | [3] | [4] | [5]

CCO[Si](CCCN)(OCC)OCC
inactive: [2] | [3]
19.5 µM (active) and inactive: [1]

CN/C(=C\[N+](=O)[O-])NCCSCc1csc(CN(C)C)n1
inactive: [1] | [2] | [3]

OC1C(O)C(O)C(O)C(O)C1O (stereo unspecified)
inactive: [1] | [2] | [3]

O=C1c2ccccc2CCc2ccccc21
inactive: [1] | [2] | [3] | [4]

O=C1CCCC1
inactive: [1] | [2] | [3] | [4] | [5]

CCNc1ccccc1
inactive: [1] | [2] | [3] | [4] | [5]

CCO[Si](CCC#N)(OCC)OCC
inactive: [1] | [2] | [3]

COCCCN
inactive: [1] | [2] | [3]

O=S(=O)(O)c1ccc(N=Nc2c(O)ccc3cc(S(=O)(=O)O)ccc23)cc1
inactive: [1] | [2] | [3] | [4] | [5]

N#Cc1ccccc1
inactive: [1] | [2] | [3]

O=C(O)c1ccc(C(=O)O)c(C(=O)O)c1
inactive: [1] | [2] | [3] | [4] | [5]

NC(=S)NNC(N)=S
inactive: [1] | [2] | [3] | [4] | [5]

CCOC(=O)c1ccc(N)cc1
inactive: [1] | [2] | [3] | [4]

CCc1ccccc1CC
inactive: [1] | [2] | [3]

CC(C)OP(=O)(CP(=O)(OC(C)C)OC(C)C)OC(C)C
inactive: [1] | [2] | [3]

CC(O)CC(C)(C)O (stereo unspecified)
inactive: [1] | [2] | [3] | [4] | [5]

CC(=O)OCCOC(C)=O
inactive: [1] | [2] | [3]

C[Si]1(C)O[Si](C)(C)O[Si](C)(C)O[Si](C)(C)O1
inactive: [1] | [2] | [3]

O=[N+]([O-])c1ccc2nc[nH]c2c1
inactive: [1] | [2] | [3]

CCCCCCCCCCCCCCCC(=O)OC(C)C
inactive: [1] | [2] | [3] | [4] | [5]

O=C(O)CCCCCCCCC(=O)O
inactive: [1] | [2] | [3] | [4] | [5]

CC(=O)CC(C)(C)O
inactive: [1] | [2] | [3] | [4] | [5]

CCCCCCCO
inactive: [1] | [2] | [3] | [4] | [5]

O=C(O)c1cc2ccccc2cc1O
inactive: [1] | [2] | [3] | [4] | [5]

CC(=O)OCc1ccco1
inactive: [1] | [2] | [3] | [4] | [5]

N[C@H](Cc1c[nH]c2ccccc12)C(=O)O
inactive: [1] | [2] | [3] | [4] | [5]

CC(C)CC(C)O (stereo unspecified)
inactive: [1] | [2] | [3] | [4] | [5]

COc1ccc([N+](=O)[O-])cc1N
inactive: [1] | [2] | [3] | [4] | [5]

CC1(C)OC[C@@H]2O[C@@]3(C(=O)O)OC(C)(C)O[C@H]3[C@@H]2O1
inactive: [2] | [3] | [4] | [5]
21.9 µM (active) and inactive: [1]
